# Source: PubChem BioAssay AID720649 (The Scripps Research Institute Molecular Screening Center, 2013)
# This is one part of the list. Active and inactive are the calls of the source. No rule for the calls is given here.
# Experiment: TO-PRO-1 dye complex inhibitors on d(CAG) DNA, dose response, counter-screen, biochemical, fluorescence, late stage (AID 720649)
# Conditions: d(CAG) DNA duplex TO-PRO-1 dye displacement
compound,measurement,value
Cc1noc(NS(=O)(=O)c2ccc(NC(=O)c3oc4ccc(F)cc4c3C)cc2)c1C,IC50,4.19 µM (active)
